Experimental data as given in PubChem BioAssay (NCI).
This is part of a sample that, as a whole, favours compounds with a hit. Of some 83,000 tested, about 20% had one in any assay.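 Values shown are percent growth following 48 h exposure of cells in 96-well plates to a single concentration of compound; below 10 was considered active.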 Values without a mark were called inactive. Active and inactive are the calls of the source.

What was measured:
Assay in all cases: NCI-60 one-dose screen, 48 h (100 = growth as untreated, 0 = no growth, -100 = all killed)
NCI-H23 lung = conditions: 10 µM unless noted
NCI-H226 lung = conditions: 10 µM unless noted
NCI-H322M lung = conditions: 10 µM unless noted
HOP-62 NSCLC = conditions: 10 µM unless noted
NCI-H460 lung = conditions: 10 µM unless noted
786-0 renal = conditions: 10 µM unless noted
MDA-MB-231 breast = conditions: 10 µM unless noted
SF-268 CNS = conditions: 10 µM unless noted
SF-539 CNS = conditions: 10 µM unless noted
HCT-15 colon = conditions: 10 µM
U251 CNS = conditions: 10 µM unless noted
PC-3 prostate = conditions: 10 µM unless noted
SK-MEL-28 melanoma = conditions: 10 µM unless noted
SN12C renal = conditions: 10 µM unless noted
HS 578T breast = conditions: 10 µM unless noted
NCI/ADR-RES ovarian = conditions: 10 µM unless noted
SW-620 colon = conditions: 10 µM unless noted
MCF7 breast = conditions: 10 µM unless noted
HCT-116 colon = conditions: 10 µM unless noted
KM12 colon = conditions: 10 µM unless noted

COc1cc[c]([Hg][Cl])cc1
growth (NCI-H23 lung): 47%
growth (NCI-H226 lung): 100%
growth (NCI-H322M lung): 99.1%
growth (HOP-62 NSCLC): 82.6%
growth (NCI-H460 lung): 43.9%
growth (786-0 renal): 56%
growth (MDA-MB-231 breast): 46.2%
growth (SF-268 CNS): 56.8%
growth (SF-539 CNS): 85.2%
growth (HCT-15 colon): -42.8% (active)
growth (U251 CNS): -26% (active)
growth (PC-3 prostate): 77.6%
growth (SK-MEL-28 melanoma): 20.7%
growth (SN12C renal): -6.35% (active)
growth (HS 578T breast): 30.5%
growth (NCI/ADR-RES ovarian): 86.2%
growth (SW-620 colon): 18.9%
growth (MCF7 breast): 27.9%
growth (HCT-116 colon): 48.4%
growth (KM12 colon): 102%

O=C(C(=O)N1CCCC1)c1cn(CCCCCn2cc(C(=O)C(=O)N3CCCC3)c3ccccc32)c2ccccc12
growth (NCI-H23 lung): 91.1%
growth (NCI-H226 lung): 89%
growth (NCI-H322M lung): 93.9%
growth (HOP-62 NSCLC): 102%
growth (NCI-H460 lung): 91.3%
growth (786-0 renal): 105%
growth (MDA-MB-231 breast): 77.2%
growth (SF-268 CNS): 91.4%
growth (SF-539 CNS): 94.8%
growth (HCT-15 colon): 97.5%
growth (U251 CNS): 88%
growth (PC-3 prostate): 65.9%
growth (SK-MEL-28 melanoma): 106%
growth (SN12C renal): 82.3%
growth (HS 578T breast): 94.4%
growth (NCI/ADR-RES ovarian): 84.4%
growth (SW-620 colon): 91.9%
growth (MCF7 breast): 86.6%
growth (HCT-116 colon): 94.1%
growth (KM12 colon): 86.3%

O=[N+]([O-])c1ccc(/C=C/C=C/c2ccc(S(=O)(=O)F)cc2)c(Cl)c1
growth (NCI-H23 lung): 96.4%
growth (NCI-H226 lung): 99.8%
growth (NCI-H322M lung): 94.7%
growth (HOP-62 NSCLC): 99.9%
growth (NCI-H460 lung): 107%
growth (786-0 renal): 97.5%
growth (MDA-MB-231 breast): 99.3%
growth (SF-268 CNS): 96.1%
growth (SF-539 CNS): 104%
growth (HCT-15 colon): 98%
growth (U251 CNS): 96.2%
growth (PC-3 prostate): 91.8%
growth (SK-MEL-28 melanoma): 98.6%
growth (SN12C renal): 96.7%
growth (HS 578T breast): 111%
growth (NCI/ADR-RES ovarian): 104%
growth (SW-620 colon): 104%
growth (MCF7 breast): 102%
growth (HCT-116 colon): 106%
growth (KM12 colon): 97.1%
